The text below walks through data of ChEMBL document CHEMBL3988442, “University of Dundee, Small-Polar-MMV Screening Library” (2021).

The whole screen tested about 48,000 compounds, of which about 13,000 (27%) showed an effect of 50% or more. Some of the results follow.

In this experiment the test system is Wolbachia pipientis. In words: Anti-Wolbachia Cell-Based Screen. It counts as functional. More on the design: scale not given: in the data most compounds retested in dose-response had high values. Particulars: 5 µM.
Take `CNS(=O)(=O)CCNC(=O)[C@@]12CNC[C@@H]1CN(C1CCCC1)C2`: the “Percent Effect” value stood at -0.715%. As to `CCn1nc(C)c(C(=O)N2C[C@@H](CN(C)C)[C@@H](CO)C2)c1C`, the “Percent Effect” value is listed as 106.8%. Consider `O=C1CN(Cc2ccc3ccccc3n2)CCN1C1CCCC1`, for which the “Percent Effect” value came out at 128.2%.

With `Cc1ccccc1-c1cccc(CN2C[C@H]3C(=O)NC[C@@]3(C(=O)O)C2)c1`, the “Percent Effect” value was 6.685%. The result for `CCC(NCc1nccn1C)c1nc(C(F)(F)F)cs1` (configuration not stated) reads 20.15%. Next, `CN1CCOC(CNCc2csc(C3CCCCC3)n2)C1` (configuration not stated): 102.8%; `C[C@H](c1ccc(Cl)cc1)n1c(C2CC2)n[nH]c1=O`: -27.24%. For the compound `Cc1cccc(-c2ccc3nc(C4CCN(CC5CC5)CC4)nn3c2)c1.O=C(O)C(F)(F)F`, the “Percent Effect” value is listed as 10.89%. Next, `COC(=O)CC1C(=O)NCCN1c1nc2c(s1)c(C)nn2C` (configuration not stated): -2.847%; `Cc1noc(C2CCN(Cc3cc(=O)n(C)c(=O)n3C)CC2)n1`: 2.603%. Next, `CC1CCN(CCNC(=O)C2CCN(C(=O)NC(C)C)CC2)CC1`: 10.9%; `Cc1cc(NCCc2nc(C)cs2)nc(-c2cccnc2)n1`: 101.8%; `COCCN1CCN(C(=O)NC2CC2)Cc2ccc(C)nc21.O=C(O)C(F)(F)F`: -6.778%. The result for `CN(CCNC(=O)Nc1nccs1)Cc1ccc(F)cc1` reads 98.5%; that for `O=C(c1ccc2c(c1)CCC2)N1C[C@@H](CN2CCOCC2)[C@@H](CO)C1`, -9.126%; that for `O=C(CCc1ccsc1)NCc1ccnc(OC2CCOCC2)c1`, -13.16%.

For `Cc1cnn(CC(C)NCc2csc(-c3cnn(C)c3)n2)c1` (configuration not stated), the “Percent Effect” value is on record as 15.88%.

On to `CN(C)CC1CN(Cc2cccc(C(=O)N(C)C)c2)CCO1` (configuration not stated), for which the “Percent Effect” value was 13.75%. The result for `CCS(=O)(=O)N1Cc2[nH]nc(COCc3cccnc3)c2C1.O=C(O)C(F)(F)F` reads 98.27%. Next, `O=C(Cc1cccnc1)N1CCC(c2nnc(-c3ccccn3)o2)CC1`: 116.7%. The result for `CCc1ccc(CN2CCC3(CCCN(C(=O)c4cnccn4)C3)C2)o1.O=C(O)C(F)(F)F` (configuration not stated) reads 23.64%; that for `c1cnc(N2CCC(OCCN3CCCCC3)C2)nc1` (configuration not stated), 7.193%.

For `CN(Cc1ccco1)C[C@H]1OC[C@@H]2CCN(Cc3ccccn3)C[C@@H]21.O=C(O)C(F)(F)F.O=C(O)C(F)(F)F.O=C(O)C(F)(F)F`, the “Percent Effect” value came to 0.7755%. With `Fc1ccc(OCc2nnc([C@H]3CCN(Cc4cccnc4)C3)o2)cc1`, the “Percent Effect” value is 16.65%.

Take `O=C(Nc1ccccc1)C1CCN(C(=O)COc2ccccc2F)CC1`: the “Percent Effect” value was 17.88%.

For the compound `COc1cccc(OC)c1CN1CCC2(CC(Nc3ccncn3)C2)C1` (configuration not stated), the “Percent Effect” value is recorded as 4.398%. Take `CCCC1(CO)CCCN(Cc2ncccn2)C1` (configuration not stated): the “Percent Effect” value is -3.233%.
